The results in this text go back to PubChem BioAssay (Tox21).

The structures appear in SMILES notation. Records with an inconclusive call do not appear. A call without a number means that no potency is given here. Calls of active or inactive are those of the source. Calls follow the shape of the full dose curve.
Potency is read from the fitted curve at half-maximal effect.

5-hydroxytryptamine receptor 2A (Homo sapiens), sequence (P28223 whole entry, looked up): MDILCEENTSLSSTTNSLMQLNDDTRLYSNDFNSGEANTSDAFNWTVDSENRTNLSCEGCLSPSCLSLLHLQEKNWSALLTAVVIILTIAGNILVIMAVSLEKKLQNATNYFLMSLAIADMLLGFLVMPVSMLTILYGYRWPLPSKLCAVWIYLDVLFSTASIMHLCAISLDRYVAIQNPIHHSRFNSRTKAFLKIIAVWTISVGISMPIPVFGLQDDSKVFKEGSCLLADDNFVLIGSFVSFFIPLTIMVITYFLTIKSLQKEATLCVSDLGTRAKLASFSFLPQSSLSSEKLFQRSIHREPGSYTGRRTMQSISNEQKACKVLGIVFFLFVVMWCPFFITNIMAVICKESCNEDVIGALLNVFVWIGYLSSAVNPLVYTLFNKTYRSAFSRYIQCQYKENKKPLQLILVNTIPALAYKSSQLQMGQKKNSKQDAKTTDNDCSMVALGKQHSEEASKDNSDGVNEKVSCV

The assay addresses 5-hydroxytryptamine receptor 2A (Homo sapiens) (UniProt P28223). Put plainly: 5-hydroxytryptamine receptor 2A (HTR2A) small molecule antagonists, cell-based qHTS assay (AID 1963586). Also: nearly all actives have a fitted effect of over 45% in size. As to conditions: HTR2A-CHO cells, DOI-induced calcium flux, fluorescence; series mostly up to 61.5 µM. A digest of the protocol: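 Antagonist-mode intracellular calcium assay: DOI (4 nM) added after 5 min compound pre-incubation at room temperature to dye-loaded HTR2A-CHO cells. Fluorescence followed for 3 min, sampled every second.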
Turning to `S=C=NCCc1ccccc1`, the Potency result was “inactive”.

As for `Clc1cc(Cl)c(-c2cc(Cl)c(Cl)cc2Cl)cc1Cl`, the Potency result is “inactive”.

Regarding `CC1=C2C[C@H]3[C@@H](CC=C4C[C@@H](O)CC[C@@]43C)[C@@H]2CC[C@]12O[C@@H]1C[C@H](C)CN[C@H]1[C@H]2C`, the Potency entry was “inactive”.

For the compound `Cc1nc2ccccc2c(=O)n1-c1ccccc1Cl`, the Potency entry was “inactive”.

For the compound `ClC1=C(Cl)[C@]2(Cl)[C@H]3[C@H]([C@@H]4C=C[C@H]3C4)[C@@]1(Cl)C2(Cl)Cl`, the Potency entry is “inactive”.

`CC(C)[C@@H](C(=O)O[C@@H](C#N)c1cccc(Oc2ccccc2)c1)c1ccc(Cl)cc1`: the Potency entry was “inactive”.

Consider `O=C(Cl)c1ccc(Cl)cc1`, for which the Potency result is “inactive”.

On to `CCCCOCN(C(=O)CCl)c1c(CC)cccc1CC`, for which the Potency result is “inactive”.

For `Nc1ccc([N+](=O)[O-])cc1Cl`, the Potency entry was “inactive”.

Take `CCCCP(CCCC)CCCC`: the Potency result is “inactive”.

In the case of `ClC1=C(Cl)[C@]2(Cl)[C@H]3[C@H]([C@H]4C=C[C@H]3C4)[C@@]1(Cl)C2(Cl)Cl`, the Potency entry is “inactive”.

On to `COC(=O)C(c1ccccc1)C1CCCCN1` (stereo not given), for which the Potency entry is “inactive”.

Take `CC(=O)[O-].CC(=O)[O-].O.O.[Cd+2]`: the Potency entry was “inactive”.

`CN1C(=O)[C@@H](NC(=O)c2cc3ccccc3[nH]2)N=C(c2ccccc2)c2ccccc21`: the Potency result is “inactive”.

As for `CCO[C@H]1O[C@@H]2OC3(C)CC[C@H]4[C@H](C)CC[C@@H]([C@H]1C)[C@@]24OO3`, the Potency result is “inactive”.

With `CCOC(=O)C(Cl)Cc1cc(-n2nc(C)n(C(F)F)c2=O)c(F)cc1Cl` (stereo not given), the Potency entry is “inactive”.

For the compound `[O-][Br+2]([O-])O`, the Potency result was “inactive”.

As to `Nc1c(Cl)c(F)nc(OCC(=O)O)c1Cl`, the Potency entry was “inactive”.

With `N#CC(C#N)=C(C#N)C#N`, the Potency result was “inactive”.

Regarding `CC1COC(Cn2cncn2)(c2ccc(Oc3ccc(Cl)cc3)cc2Cl)O1` (stereo not given), the Potency entry was “inactive”.

Consider `COCC(C)N(C(=O)CCl)c1c(C)csc1C` (stereo not given), for which the Potency result is “inactive”.

With `CCOc1cc(Oc2ccc(C(F)(F)F)cc2Cl)ccc1[N+](=O)[O-]`, the Potency entry was “inactive”.

On to `CC(Cc1ccccc1)NCCn1cnc2c1c(=O)n(C)c(=O)n2C` (stereo not given), for which the Potency entry was “inactive”.

Consider `Cc1ccc([N+](=O)[O-])[c]2c1[O][Hg]2`, for which the Potency is 7.29 µM (active).

As to `CC1(C)C(C(=O)OC(C#N)c2cccc(Oc3ccccc3)c2)C1(C)C` (stereo not given), the Potency result is “inactive”.

Take `C=C(C)C(=O)[O][Sn]([CH2]CCC)([CH2]CCC)[CH2]CCC`: the Potency is 1.88 µM (active).

For the compound `CCCN(CC1CC1)c1c([N+](=O)[O-])cc(C(F)(F)F)cc1[N+](=O)[O-]`, the Potency result is “inactive”.

On to `Brc1ccc(Oc2ccc(Br)cc2Br)c(Br)c1`, for which the Potency result was “inactive”.

Turning to `CC(C)N1C(=O)N(c2ccccc2)CSC1=NC(C)(C)C`, the Potency entry is “inactive”.

Take `COC(=O)COc1ccc(Cl)cc1Cl`: the Potency entry is “inactive”.
